Data on 13 compounds can be found in PubChem BioAssay (Tox21).

The source made the active and inactive calls. Unless noted, the call rests on the fitted dose curve; in most records, active means well fitted curve in the direction sought with a large enough effect in the repeat runs; inconclusive means weak or mixed curves; inactive means no such curve, though single readings can be large; an effect the other way counts as inactive or inconclusive.

A short description of test [1]: qHTS assay to identify small molecule antagonists of the glucocorticoid receptor (GR) signaling pathway - cell viability counter screen (AID 720693; further: nearly all actives have a fitted effect of over 55% in size). (In qHTS, concentration-response curves come from the screen itself.)
A short description of test [2]: qHTS assay for identifying genotoxic compounds that show differential cytotoxicity against isogenic chicken DT40 cell lines with known DNA damage response pathways - wild type cell line (AID 743012). Further: nearly all actives have a fitted effect of over 60% in size. Further: potency means the concentration at half of the fitted maximal effect. The essentials:
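Viability of DNA repair-proficient chicken DT40 cells was assessed by CellTiter-Glo luminescence following 40 h compound exposure at 37 C/5% CO2.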

Test [3] can be described thus: qHTS assay for identifying genotoxic compounds that show differential cytotoxicity against isogenic chicken DT40 cell lines with known DNA damage response pathways - Rev3 mutant cell line (AID 743014). Further: nearly all actives have a fitted effect of over 55% in size. Further: potency means the concentration at half of the fitted maximal effect.
Test [4] in a line: qHTS assay for identifying genotoxic compounds that show differential cytotoxicity against isogenic chicken DT40 cell lines with known DNA damage response pathways - Rad54/Ku70 mutant cell line (AID 743015). Further: nearly all actives have a fitted effect of over 60% in size. Further: potency means the concentration at half of the fitted maximal effect.
Test [5] is described as follows: qHTS assay to identify small molecule antagonists of the androgen receptor (AR) signaling pathway - cell viability counter screen (AID 743033; further: nearly all actives have a fitted effect of over 45% in size).
Test [6] is described as follows: qHTS assay to identify small molecule antagonists of the androgen receptor (AR) signaling pathway using the MDA cell line - cell viability counter screen (AID 743041; further: nearly all actives have a fitted effect of over 45% in size). In outline:
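qHTS viability read-out; MDA-kb2 AR-luc; R1881-stimulated; 16 h exposure at 37C, 0% CO2; CellTiter-Fluor, 30 min; fluorescence intensity.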

The subject of test [7] is thyroid hormone receptor (rat, GH3 cells). The experiment in a line: qHTS assay to identify small molecule agonists of the thyroid receptor (TR) signaling pathway (AID 743066; calls by dose curve; further: potency means the concentration at half of the fitted maximal effect).
In test [8] the target is Estrogen receptor (Homo sapiens) (UniProt P03372). As to the kind of experiment: qHTS assay to identify small molecule antagonists of the estrogen receptor alpha (ER-alpha) signaling pathway (AID 743069; active means well fitted curve in the direction sought with a large enough effect in the signal ratio in the repeat runs, not every such curve was filed as active; inconclusive means weak or mixed curves, or effect the other way; inactive means no such curve, though single readings can be large or run the other way; the % refers to the signal ratio; further: potency means the concentration at half of the fitted maximal effect). The essentials: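 Screening used a UAS-driven beta-lactamase reporter integrated into HEK293 cells expressing ER-alpha, stimulated with 17beta-estradiol alongside test compounds over 18 hr at 37C; signal came from LiveBLAzer B/G FRET fluorescence.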
Chain of Estrogen receptor (Homo sapiens) (P03372 whole entry, looked up): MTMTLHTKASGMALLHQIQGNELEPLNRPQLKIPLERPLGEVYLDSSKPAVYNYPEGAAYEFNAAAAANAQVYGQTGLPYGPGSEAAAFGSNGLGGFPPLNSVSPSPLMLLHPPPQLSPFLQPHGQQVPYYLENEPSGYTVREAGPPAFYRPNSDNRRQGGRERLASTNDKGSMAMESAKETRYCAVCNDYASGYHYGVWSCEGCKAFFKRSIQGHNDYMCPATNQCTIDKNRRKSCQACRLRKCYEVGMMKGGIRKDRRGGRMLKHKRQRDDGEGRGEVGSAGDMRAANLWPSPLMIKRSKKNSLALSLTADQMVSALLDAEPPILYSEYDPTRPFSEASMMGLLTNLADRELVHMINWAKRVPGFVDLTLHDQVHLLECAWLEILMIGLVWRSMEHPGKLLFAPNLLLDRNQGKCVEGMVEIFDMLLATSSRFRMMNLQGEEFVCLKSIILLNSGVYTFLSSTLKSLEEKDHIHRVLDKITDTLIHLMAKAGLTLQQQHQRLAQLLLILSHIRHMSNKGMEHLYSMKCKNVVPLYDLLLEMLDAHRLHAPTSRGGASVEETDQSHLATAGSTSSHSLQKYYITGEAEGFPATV

Test [9] is described as follows: qHTS assay to identify small molecule antagonists of the estrogen receptor alpha (ER-alpha) signaling pathway - cell viability counter screen (AID 743074; calls by dose curve; further: nearly all actives have a fitted effect of over 45% in size).
The target in test [10] is Estrogen receptor (Homo sapiens) (UniProt P03372). As to the kind of experiment: qHTS assay to identify small molecule agonists of the estrogen receptor alpha (ER-alpha) signaling pathway (AID 743075; calls by dose curve).
Test [11] is described as follows: qHTS assay to identify small molecule antagonists of the estrogen receptor alpha (ER-alpha) signaling pathway using the BG1 cell line (AID 743080; calls by dose curve;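 further: BG1 cells stimulated with 17beta-estradiol alongside compound; series mostly up to about 70 µM; nearly all actives have a fitted effect of over 25% in size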). The essentials: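 Endogenous full-length ER-alpha in BG1-Luc-4E2 cells drives a stably integrated 4×ERE luciferase gene; compounds were tested against 17beta-estradiol over 21.5 h, with luminescence and multiplexed viability fluorescence recorded.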

The nature of test [12]: qHTS assay to identify small molecule antagonists of the estrogen receptor alpha (ER-alpha) signaling pathway using the BG1 cell line - cell viability counter screen (AID 743081).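 Further: compound given together with 17beta-estradiol as the ER stimulus; series mostly up to about 70 µM; nearly all actives have a fitted effect of over 45% in size.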
For the next test, the target named is Aromatase (Homo sapiens) (UniProt P11511). As to the kind of experiment: qHTS assay to identify aromatase inhibitors (AID 743083). Further: nearly all actives have a fitted effect of over 55% in size. Further: potency means the concentration at half of the fitted maximal effect.
Chain of Aromatase (Homo sapiens) (P11511 whole entry, looked up): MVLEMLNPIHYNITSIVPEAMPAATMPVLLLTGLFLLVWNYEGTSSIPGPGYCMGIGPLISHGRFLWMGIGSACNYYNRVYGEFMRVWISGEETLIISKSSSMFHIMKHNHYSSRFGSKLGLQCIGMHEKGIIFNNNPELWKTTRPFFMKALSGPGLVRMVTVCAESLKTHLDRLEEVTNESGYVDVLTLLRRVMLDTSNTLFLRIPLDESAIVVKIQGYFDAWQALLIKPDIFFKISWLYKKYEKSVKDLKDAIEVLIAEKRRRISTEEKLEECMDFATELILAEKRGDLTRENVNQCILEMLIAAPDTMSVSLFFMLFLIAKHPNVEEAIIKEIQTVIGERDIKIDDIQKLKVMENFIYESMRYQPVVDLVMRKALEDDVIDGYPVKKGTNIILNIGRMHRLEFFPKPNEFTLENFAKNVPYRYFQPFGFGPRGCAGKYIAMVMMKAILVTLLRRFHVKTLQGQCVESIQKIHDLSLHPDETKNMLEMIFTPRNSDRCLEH
Test [13] is described as follows: qHTS assay to identify small molecule antagonists of the thyroid receptor (TR) signaling pathway - cell viability counter screen (AID 743064). Further: nearly all actives have a fitted effect of over 50% in size. Further: potency means the concentration at half of the fitted maximal effect. The essentials:
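GH3.TRE-Luc cells, 4 h pre-plating; cpd + T3 1 nM final; 37 °C 23.5 h; CellTiter-Fluor 30 min; fluorescence read.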

The nature of test [14]: qHTS assay to identify small molecule antagonists of the thyroid receptor (TR) signaling pathway (AID 743065). Further: nearly all actives have a fitted effect of over 55% in size. Further: potency means the concentration at half of the fitted maximal effect. The essentials: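 GH3.TRE-Luc rat pituitary cells carrying two TR response elements driving luciferase were plated for 4 h, given compound plus 1 nM T3 (final), and incubated 23.5 h at 37 C. ONE-Glo luminescence measured reporter inhibition; CellTiter-Fluor fluorescence tracked cytotoxicity.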

For test [15], the target named is Estrogen receptor (Homo sapiens) (UniProt P03372). The experiment in a line: qHTS assay to identify small molecule agonists of the estrogen receptor alpha (ER-alpha) signaling pathway using the BG1 cell line (AID 743079). Further: nearly all actives have a fitted effect of over 20% in size.

For the compound `O=C(O)Cc1cc(I)c(Oc2cc(I)c(O)c(I)c2)c(I)c1`, the outcome in test [1], in test [5], in [9] and in [12] was inactive. Moreover, the Potency result in test [2], in test [3], in test [4], in test [6], in test [10] and in [11] was “inactive” throughout. Further, the Potency entry in the test with Aromatase (Homo sapiens) was “inactive”. Moreover, the values for the Potency in test [7] and in [8] were 0.003 µM (active) and 15.2 µM [inconclusive] (active), respectively.

With `CC1=CC(C)C(C=O)C(C)C1` (configuration not stated), the compound was classed as inactive in test [1], in test [5] and in test [12]. In addition, the Potency entry in [2], in [6], in test [13], in [14], in test [7] and in test [8] was “inactive” in each case. For the same compound, the Potency entry (in test [10]; in [15]; in test [11]; with Aromatase (Homo sapiens)) was “inactive” each time.

As to `CN(C)C(=O)C(CCN1CCC(O)(c2ccc(Cl)cc2)CC1)(c1ccccc1)c1ccccc1`, in [1], the compound was classed as inactive. In addition, the Potency in [2] is 5.96 µM (active); in test [3], 10.6 µM (active); in [4], 10.6 µM (active); in [13], 8.41 µM (active); in test [14], 8.41 µM (active); with Aromatase (Homo sapiens), 26.6 µM (active). For the same compound, the Potency result in [10] is “inactive”.

`Cc1cc(C)cc(OCC2CNC(=O)O2)c1` (configuration not stated): the call in [1], in test [5], in [9] and in test [12] was inactive. In addition, the Potency result in test [2], in test [4], in test [6], in test [13], in test [14] and in test [7] was “inactive” each time. The Potency entry (in test [8]; in test [10]; in test [15]; in test [11]; in the test with Aromatase (Homo sapiens)) was “inactive” in each case.

For the compound `NC(CS)C(=O)O` (configuration not stated), the compound was classed as inactive in [1], in test [5] and in test [9]. For the same compound, the Potency result (in [2]; in [3]; in test [4]; in [14]; in test [7]; with Aromatase (Homo sapiens)) was “inactive” in each case.

For the compound `CSc1nc(NC2CC2)nc(NC(C)(C)C)n1`, the compound was classed as inactive in test [1], in test [5], in test [9] and in test [12]. In addition, the Potency in test [2], in [3] and in [4] was 54.5 µM (active) each time. The Potency result (in [7]; with Aromatase (Homo sapiens)) was “inactive” throughout.

On to `C[C@H]1O[C@@H](n2cc(F)c(=O)[nH]c2=O)[C@H](O)[C@@H]1O`, for which the compound was classed as inactive in [1], in test [9] and in [12]. Moreover, the Potency in test [2] was 21.1 µM (active); in [4], 23.7 µM (active). Moreover, the Potency entry (in test [6]; in test [14]; in test [7]; with Aromatase (Homo sapiens)) was “inactive” throughout.

In the case of `C/C=C1\C(=O)C[C@H]2[C@@H]3CCC4=CC(=O)CC[C@]4(C)[C@H]3CC[C@]12C`, the outcome in test [1], in test [9] and in [12] was inactive. The Potency in test [2] was 18.9 µM (active); in test [3], 10.7 µM (active); in [4], 13.4 µM (active); in test [14], 30 µM (active). In addition, the Potency entry (in [13]; in [7]; in test [10]; in test [11]; with Aromatase (Homo sapiens)) was “inactive” each time.

Regarding `CO`, the compound was called inactive in [1], in test [5], in [9] and in test [12]. The Potency entry in test [2], in [3], in test [4], in test [6], in test [14] and in [7] was “inactive” in each case. In addition, the Potency result with Aromatase (Homo sapiens) was “inactive”.

For the compound `C=CCSCC1Nc2cc(Cl)c(S(N)(=O)=O)cc2S(=O)(=O)N1` (configuration not stated), the result in test [1], in [5], in [9] and in [12] was inactive. Also, the Potency entry (in test [2]; in test [4]; in test [13]; in test [14]; in test [7]; with Aromatase (Homo sapiens)) was “inactive” in each case.

On to `O=C1C(CCS(=O)c2ccccc2)C(=O)N(c2ccccc2)N1c1ccccc1` (configuration not stated), for which the compound was called inactive in test [1], in test [5], in [9] and in [12]. Besides, the Potency entry in test [2], in test [4], in test [6], in [14], in [7] and in [8] was “inactive” each time. Moreover, the Potency result (in test [10]; in [15]; in test [11]; with Aromatase (Homo sapiens)) was “inactive” in each case.

For the compound `CC/C=C\CCCCO`, the call in test [1], in test [5], in test [9] and in test [12] was inactive. The Potency entry in test [2], in [6], in [14], in [7], in test [8] and in test [10] was “inactive” each time. Also, the Potency result (in [15]; in [11]; with Aromatase (Homo sapiens)) was “inactive” each time.

Take `OC[C@H]1O[C@@H]2O[C@H]3[C@H](O)[C@@H](O)[C@@H](O[C@H]4[C@H](O)[C@@H](O)[C@@H](O[C@H]5[C@H](O)[C@@H](O)[C@@H](O[C@H]6[C@H](O)[C@@H](O)[C@@H](O[C@H]7[C@H](O)[C@@H](O)[C@@H](O[C@H]8[C@H](O)[C@@H](O)[C@@H](O[C@H]9[C@H](O)[C@@H](O)[C@@H](O[C@H]1[C@H](O)[C@H]2O)O[C@@H]9CO)O[C@@H]8CO)O[C@@H]7CO)O[C@@H]6CO)O[C@@H]5CO)O[C@@H]4CO)O[C@@H]3CO`: the result in test [1], in test [5], in [9] and in [12] was inactive. The Potency entry in [2], in test [4], in [6], in test [13], in test [14] and in test [7] was “inactive” in each case. For the same compound, the Potency result with Aromatase (Homo sapiens) is “inactive”.
